Measured values: PubChem BioAssay (NCI)
This is part of a sample that, as a whole, favours compounds with a hit. Of some 83,000 tested, about 20% had one in any assay.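 Cell lines were cultured in 96-well plates, exposed to a single compound concentration, and assessed for percent growth 48 hours later.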 A number with no mark means an inactive call. Active and inactive are the calls of the source. The calls were made as follows: active = growth percent below 10; inactive = the rest.

Legend:
Test in all cases: NCI-60 one-dose screen, 48 h (100 = growth as untreated, 0 = no growth, -100 = all killed)
Conditions in all cases: 10 µM
[1] = test system: SR leukemia
[2] = test system: RPMI-8226 leukemia
[3] = test system: OVCAR-8 ovarian
[4] = test system: OVCAR-5 ovarian
[5] = test system: OVCAR-4 ovarian
[6] = test system: SK-OV-3 ovarian
[7] = test system: IGROV1 ovarian
[8] = test system: OVCAR-3 ovarian
[9] = test system: HS 578T breast
[10] = test system: NCI/ADR-RES ovarian
[11] = test system: T-47D breast
[12] = test system: MDA-MB-435 melanoma
[13] = test system: SW-620 colon
[14] = test system: MCF7 breast
[15] = test system: HCT-116 colon
[16] = test system: HCC-2998 colon
[17] = test system: KM12 colon
[18] = test system: BT-549 breast

SMILES | growth [1] | growth [2] | growth [3] | growth [4] | growth [5] | growth [6] | growth [7] | growth [8] | growth [9] | growth [10] | growth [11] | growth [12] | growth [13] | growth [14] | growth [15] | growth [16] | growth [17] | growth [18]
COc1ccc(-c2[nH]ncc2/C=C/c2cc(C(F)(F)F)[nH]c(=O)n2)cc1 | 71.9% | 96.5% | 102% | 100% | 93.6% | 100% | 93.1% | 95.1% | 106% | 105% | 75.9% | 97.8% | 98.4% | 91.2% | 100% | 103% | 103% | –
CCc1ccc(-c2nnc(COc3ccc(-c4nc5cc(Cl)c(Cl)cc5[nH]4)cc3OC)o2)cc1 | 0.504% (active) | 56.9% | 28.9% | 103% | 45.9% | 96.9% | 64.5% | 65.6% | 77% | 55% | 43.6% | 65.2% | 53% | 15.4% | 1.36% (active) | 82.8% | 44.1% | –
O=[N+]([O-])c1ccc(-c2nc(-c3ccccc3)c(-c3ccccc3)n2-c2ccccc2)cc1 | 4.19% (active) | -20.3% (active) | 26.7% | 91.5% | 24.7% | 55.5% | -29.1% (active) | 40.2% | 20.5% | 5.77% (active) | 21.6% | 36.5% | 48.8% | 19.6% | 33.2% | -36.9% (active) | 37% | –
C=CCOc1ccc2c(c1)CC=C1[C@@H]2CC[C@]2(C)C(=O)/C(=N/O)C[C@@H]12 | 23.9% | 40.6% | 91.2% | 50.6% | 73.3% | 121% | 97.1% | 108% | 99.2% | 83.1% | 87.8% | 72.6% | 79.6% | – | 66.8% | 74.8% | 57.9% | 89.1%
Brc1ccc(-c2cn3ccnc3c(-c3ccc(Br)cc3)n2)cc1 | 13.4% | 58.3% | 51.6% | 82.4% | 62.2% | 55.2% | 55.8% | 31.9% | 61.1% | 19.7% | 37.2% | 3.08% (active) | 25.4% | 22% | 30% | 60.2% | 34.6% | –
CCN1CCOC1C(C)C (stereo not given) | 81.7% | 106% | 108% | 99.2% | 113% | 100% | 108% | 111% | 109% | 102% | 101% | 105% | – | 101% | 102% | 101% | 109% | 108%
Cc1cc(C#Cc2ccccc2)ccc1-n1c(/C=C/c2cc(O)ccc2O)nc2ccccc2c1=O | -26% (active) | -18.1% (active) | 16.3% | -24.5% (active) | 19.2% | -49.3% (active) | -12.6% (active) | -46.2% (active) | 31.8% | 6.37% (active) | -16.8% (active) | -56.3% (active) | 5.7% (active) | 2.03% (active) | -43.8% (active) | -49.6% (active) | -5.21% (active) | –
CCCCCCCCCCCCCC[n+]1ccccc1 | -22.6% (active) | -57% (active) | -68.7% (active) | 5.24% (active) | -6.58% (active) | -0.0653% (active) | -60.4% (active) | -51.2% (active) | -12.6% (active) | 73.3% | 12.7% | -87.6% (active) | 2.31% (active) | 2.73% (active) | -44.3% (active) | -72.1% (active) | -86.1% (active) | –
N=C(N)c1ccc(-c2ccc(-c3ccccc3)s2)s1 | -40% (active) | -44.3% (active) | -39.9% (active) | -23.7% (active) | -70.2% (active) | -50.1% (active) | -31.1% (active) | -41.3% (active) | -21% (active) | -35.2% (active) | -66.9% (active) | -83.3% (active) | -71.1% (active) | -71.5% (active) | -62% (active) | -80.8% (active) | – | –
Cc1cc2cc3c(=O)[nH]c(=O)cc-3n(CC(O)C(O)C(O)CO)c2cc1C (stereo not given) | 111% | 106% | 97.3% | 106% | 109% | 99.1% | 112% | 103% | 101% | 105% | 95.1% | 104% | 89.8% | 101% | 101% | 109% | 108% | –
CCOC(=O)c1cc2c(n1Cc1cc(OC)cc(OC)c1)-c1oncc1CC2 | 18% | 39.5% | 26.8% | 49% | 48.9% | 5.06% (active) | 14.3% | -51.2% (active) | -1.17% (active) | 0.862% (active) | 54.8% | -37% (active) | 34.9% | 16.6% | 14.2% | 19.4% | 19.5% | –
C[N+]1(CC2CO2)CCCCCC1 (stereo not given) | 106% | 103% | 106% | 95.9% | 94.3% | 113% | 112% | 104% | 114% | – | 116% | 102% | 106% | 107% | 103% | 112% | 93.9% | 116%
CCCCCc1cc[n+](CC(=O)c2ccc(Cl)cc2)cc1 | 86% | 91.5% | 98.8% | 71.4% | 96.3% | 99.1% | 86.5% | 59.8% | 95.9% | 99.7% | 90.6% | 86.7% | 83.2% | 89.7% | 59% | – | 73.4% | –
Fc1ccc(-c2cc(C(Cl)Cl)no2)cc1 | 106% | 96.1% | 109% | 101% | 92.2% | 112% | 106% | 98.2% | 93% | 108% | 110% | 97.3% | 92.1% | 88.7% | 90.3% | – | 94.4% | –
CC(C)(C)c1ccc(OCCCCCCN2CCNCC2)cc1 | -8.37% (active) | 0.146% (active) | 89.7% | 82.2% | 72% | 86.4% | 80.8% | 82.1% | 72.4% | – | 34.8% | 68.3% | 45.9% | 17.5% | 8.35% (active) | -47.1% (active) | 51.1% | 58.7%
Cc1ccc2nc(-c3ccc(OCC(=O)N=Nc4c(O)[nH]c5ccccc45)cc3)[nH]c2c1 | -17.5% (active) | 25.7% | 18.5% | 104% | 11.6% | 99.5% | 85.8% | 26.5% | 91.5% | – | 38.4% | 64.3% | 6.51% (active) | -24.7% (active) | -20.5% (active) | 59.7% | 1.59% (active) | 109%
CC(C)OCc1cc(CN2CCN(c3cccc(Cl)c3)CC2)c(O)c2ncccc12 | -30.6% (active) | -25% (active) | -15.2% (active) | 38.3% | 15.7% | 13.7% | 8.86% (active) | 2.88% (active) | -0.795% (active) | – | 3.25% (active) | -28.5% (active) | -3.23% (active) | 4.89% (active) | -55.5% (active) | -21.6% (active) | -23% (active) | -46% (active)
Cc1cnc(C=O)c2cccc([N+](=O)[O-])c12 | 16.5% | 68.1% | 87.3% | 95% | 82.1% | 99.6% | 95.9% | 101% | 94.9% | – | 82.3% | 106% | 47.4% | 75.8% | 17.5% | 101% | 99.2% | 88.5%
COc1cc(CSc2nc3ccc(Cl)cc3c(=O)n2-c2ccccc2)cc(OC)c1OC | 45.6% | 105% | 84.3% | 84.7% | 81.7% | 94.4% | 72.5% | 77.8% | 90.3% | – | 71% | 24.4% | 79.7% | 76.9% | 61.8% | 80% | 49.8% | 92.8%
